39 molecules from the supplement of paper PMC12494721 can be followed below.

Structures can show the parent of a compound that is named as a salt. Values without a mark were called inactive.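 How the source made its calls: for the amine columns active = adjusted P below 0.05 in both replicates with a change the same way and a mean fold change under 0.8 or over 1.25; inactive = the rest.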

The test system of this assay is Klebsiella aerogenes DSM 30053. Description: fold change of Histamine concentration vs plate DMSO controls (fold change (ratio)); higher = more amine produced, active = hit call of the paper (significant change in both replicates, either direction). Particulars: incubation time: 27 h, anaerobic, 37 °C. The essentials: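 Extracts of whole anaerobic mGAM cultures were analysed for amines by LC–triple-quadrupole MS with dynamic MRM and external calibration curves, with drift corrected within batch. Four gut strains were grown at 37 °C for 27 h in 80 µL wells with compounds at 20 µM final, sweeteners at 50 µM final. Each value expresses fold change over plate DMSO controls. The average of 2 biological replicates is shown.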
With `CCCSS/C(CCO)=C(/C)N(C=O)Cc1cnc(C)nc1N` [Prosultiamine] (20 µM), the “fold change of Histamine concentration” value is 0.951.
As to `CN(C)CCOC(c1ccccc1)c1ccccc1.Cn1c(=O)c2[nH]c(Cl)nc2n(C)c1=O` [Dimenhydrinate] (20 µM), the “fold change of Histamine concentration” value is 1.05.
The same measure for `CCCCCCCN(CC)CCCC(O)c1ccc(NS(C)(=O)=O)cc1` (centres undefined) [Ibutilide fumarate] (20 µM): 0.925; for `Cc1cccc(Nc2ccncc2S(=O)(=O)NC(=O)NC(C)C)c1` [Torsemide] (20 µM): 1.03; for `C=C1c2cccc(O)c2C(O)=C2C(=O)[C@]3(O)C(O)=C(C(N)=O)C(=O)[C@@H](N(C)C)[C@@H]3[C@@H](O)[C@H]12` [Methacycline hydrochloride] (20 µM): 0.0707 (active).
For `O=C(O)CNC(=O)C(CS)Cc1ccccc1` (centres undefined) [Thiorphan] (20 µM) the value was 0.964.
For `CCn1cc(C(=O)O)c(=O)c2cc(F)c(N3CCNCC3)nc21` [Enoxacin] (20 µM) the value was 0.228 (active).
On to `Cc1ccc(-c2ncc(Cl)cc2-c2ccc(S(C)(=O)=O)cc2)cn1` [Etoricoxib] (20 µM), for which the “fold change of Histamine concentration” value is 0.814.
The same measure for `CNC(=O)OCc1cccc(COC(=O)NC)n1` [Pyricarbate] (20 µM): 0.976; for `N#Cc1cc(NC(=O)C(=O)O)c(Cl)c(NC(=O)C(=O)O)c1` [Lodoxamide] (20 µM): 0.985.
The same measure for `CNC1(C)C2CCC(C2)C1(C)C` (centres undefined) [Mecamylamine hydrochloride] (20 µM): 1.02.
For `CCOC(=O)[C@H](CCc1ccccc1)N[C@@H](C)C(=O)N(CC(=O)O)C1Cc2ccccc2C1` [Delapril Hydrochloride] (20 µM) the value was 1.04.
`CN1[C@@H]2CC[C@H]1C[C@@H](OC(c1ccccc1)c1ccccc1)C2` [Benztropine mesylate] (20 µM): the “fold change of Histamine concentration” value is 1.09.
For `C[N+]1(CCCCC[N+]2(C)CCCC2)CCCC1` [Pentolinium bitartrate] (20 µM) the value was 1.06; for `CC(=O)Oc1cc(C(F)(F)F)ccc1C(=O)O` [Triflusal] (20 µM), 1; for `COc1ccc2cc(CCC(C)=O)ccc2c1` [Nabumetone] (20 µM), 0.912.
The same measure for `CN1C(=O)CC(c2ccccc2)C1=O` (centres undefined) [Phensuximide] (20 µM): 1.04; for `CC(N)CCCC(C)(C)O` (centres undefined) [Heptaminol hydrochloride] (20 µM): 0.999.
For `CN(C)CCOC(c1ccc(Cl)cc1)c1ccccn1` (centres undefined) [Carbinoxamine maleate salt] (20 µM) the value was 1.04; for `C=CCN1CCCC1CNC(=O)c1cc2nn[nH]c2cc1OC` (centres undefined) [Alizapride hydrochloride] (20 µM), 1; for `CC1(C)O[C@@H]2C[C@H]3[C@@H]4C[C@H](F)C5=CC(=O)C=C[C@]5(C)[C@H]4[C@@H](O)C[C@]3(C)[C@]2(C(=O)CO)O1` [Flunisolide] (20 µM), 0.949.
On to `C=CC(N)CCC(=O)O` (centres undefined) [Vigabatrin hydrochloride] (20 µM), for which the “fold change of Histamine concentration” value was 0.856.
Consider `CC(N)C12CC3CC(CC(C3)C1)C2` (centres undefined) [Rimantadine hydrochloride] (20 µM), for which the “fold change of Histamine concentration” value was 1.01.
As to `O=C(O)c1cc(-c2ccc(F)cc2F)ccc1O` [Diflunisal] (20 µM), the “fold change of Histamine concentration” value is 1.02.
For `OC[C@H]1O[C@@H](O[C@@H]2[C@@H](CO)OC(O)(CO)[C@H]2O)[C@H](O)[C@@H](O)[C@H]1O` (mixture of isomers) [Lactulose] (50 µM) the value was 1.01; for `COc1ccc2c3c1O[C@H]1C[C@@H](O)C=C[C@@]31CCN(C)C2` [Galanthamine hydrobromide] (20 µM), 1.01.
For the molecule `O=C(CCNNC(=O)c1ccncc1)NCc1ccccc1` [Nialamide] (20 µM), the “fold change of Histamine concentration” value is 1.03.
The same measure for `CC(C)OC(=O)C(C)(C)Oc1ccc(C(=O)c2ccc(Cl)cc2)cc1` [Fenofibrate] (20 µM): 0.941; for `Cc1ccc2c(c1)c1c3n2CCNC3CCC1` (centres undefined) [Pirlindole mesylate] (20 µM): 0.963.
For `CC[N+](C)(C)Cc1ccccc1Br` [Bretylium tosylate] (20 µM) the value was 0.853; for `COC(=O)[C@H](Cc1ccccc1)NC(=O)[C@H](CC(=O)O)NCCCc1ccc(OC)c(O)c1` [Advantame] (50 µM), 1.
With `O=C(c1cc(O)c(O)c(O)c1)c1ccc(O)c(O)c1O` [Exifone] (20 µM), the “fold change of Histamine concentration” value is 1.06.
Consider `COc1cc(N)cn[n+]1-c1ccccc1` [Amezinium metilsulfate] (20 µM), for which the “fold change of Histamine concentration” value was 0.987.
As to `CN[C@@H]1[C@@H](O[C@H]2O[C@H](CO)[C@@H](N)[C@H](O)[C@H]2O)OC2C[C@@H](N)[C@@H](O[C@H]3[C@H](O)[C@@H](O)[C@H](N)C[C@@H]3N)OC2[C@@H]1O` (some centres undefined) [Apramycin] (20 µM), the “fold change of Histamine concentration” value was 1.05.
The same measure for `COc1ccc2[nH]c([S+]([O-])Cc3ncc(C)c(OC)c3C)nc2n1` (centres undefined) [Tenatoprazole] (20 µM): 0.985; for `CCCCC(=O)O[C@H]1CC[C@H]2[C@@H]3CCc4cc(O)ccc4[C@H]3CC[C@]12C` [Estradiol Valerate] (20 µM): 0.898; for `O=C(O)CCc1nc(-c2ccccc2)c(-c2ccccc2)o1` [Oxaprozin] (20 µM): 1.04.
In the case of `CC(C)(C)NC[C@H](O)c1ccc(O)c(CO)c1` [Levalbuterol hydrochloride] (20 µM), the “fold change of Histamine concentration” value is 0.991.
Turning to `COc1ccc(C(=O)c2ccc(C)cc2)c(O)c1` [Mexenone] (20 µM), the “fold change of Histamine concentration” value was 1.02.
